# Reference: PubChem BioAssay
# Active and inactive are the calls of the source.
# Legend:
# [1] = small molecules captured by biotinylated probe aFSTL3 – biochemical, small-molecule microarray, fluorescence 635/667, stem cell growth factor project, primary screen (AID 1064); details: higher = more signal;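 also: measures binding of the biotinylated anti-FSTL3 antibody to printed compounds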
# [2] = binders from COS7 lysate, DM2A8 probe, primary screen, torsin A project, cell lysate, small-molecule microarray, fluorescence 635/667 (AID 1065); details: higher = more signal, COS7 lysate expressing mutant human TOR1A
# [3] = small molecules captured by biotinylated probe aFGF2 – biochemical, small-molecule microarray, fluorescence 635/667, stem cell growth factor project, primary screen (AID 1067); details: higher = more signal;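 also: measures binding of biotinylated aFGF2 protein to printed compounds on slides; z-score merges feature fluorescence and signal-to-noise across triplicate slides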
# [4] = small molecules captured by biotinylated probe aFGF10 – biochemical, small-molecule microarray, fluorescence 635/667, stem cell growth factor project, primary screen (AID 1071); details: higher = more signal;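 also: score merges 667 nm spot intensity and signal to noise from triplicate slides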
# [5] = molecular target: Neurogenic locus notch homolog protein 2 (Homo sapiens) (UniProt Q04721); experiment: small molecules binding Notch2 protein – biochemical, small-molecule microarray, 635 nm fluorescence, stem cell growth factors, primary screen (AID 1073); details: higher = more signal
# [6] = molecular target: Pro-neuregulin-1, membrane-bound isoform (Homo sapiens) (UniProt Q02297); experiment: small molecules binding neuregulin-1 protein – biochemical, small-molecule microarray, fluorescence 635/667, psychiatric disease protein project, primary screen (AID 1075); details: NRG1 binding, 635 nm fluorescence, higher = more signal;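 also: score combines 667 nm spot fluorescence with signal to noise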
# [7] = test system: Neuregulin-1 EGF-like domain; experiment: small molecules binding NRG1 EGF domain – biochemical, small-molecule microarray, 635 nm fluorescence, primary screen (AID 1081); details: higher = more signal;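 also: binding of the protein to compounds printed on small-molecule microarray slides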
# [8] = FRG1 expression reporter modulators in myotubes – cell-based, C2C12 myotubes, firefly/Renilla luciferase, luminescence, FRG1 inhibition for FSHD, primary screen (AID 1084); details: FRG1 promoter luciferase, higher = more signal, called active from +8 up or from −8 down
# [9] = small molecules captured by biotinylated probe aFST – biochemical, small-molecule microarray, fluorescence 635/667, stem cell growth factor project, primary screen (AID 1086); details: higher = more signal;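 also: score merges 667 nm fluorescence with signal-to-noise of each printed compound spot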
# [10] = binders of probe aHhip on microarray, primary screen, stem cell growth factor project, biochemical, small-molecule microarray, fluorescence 635/667 (AID 1087); details: higher = more signal;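 also: score merges spot fluorescence at 667nm with spot signal to noise ratio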
# [11] = test system: PRMT1 (protein arginine N-methyltransferase 1); experiment: small molecules binding arginine methyltransferase PRMT1 – biochemical, small-molecule microarray, 635 nm fluorescence, primary screen (AID 1088); details: higher = more signal;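 also: binding of Prmt1 protein to compounds spotted on small-molecule microarray slides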
# [12] = growth effects on S. cerevisiae YJM789 – YJM789 clinical isolate, OD600, 24 h, basal, primary screen (AID 1089); details: higher = more signal, called active from +8 up or from −8 down;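 also: growth of clinical yeast isolate S. cerevisiae YJM 789 seeded 1000 cells per well; test concentration not given here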
# [13] = S. pombe growth modifiers, basal conditions – strain 972, OD600, 24 h, no modulator, primary screen (AID 1090);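 also: basal condition with compound alone and no growth modifier present; test concentration not given here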; details: S. pombe 972 growth, higher = more signal, called active from +8 up or from −8 down
# [14] = budding yeast growth modifiers under rapamycin – strain BY4716, OD600, 96 h, primary screen (AID 1091); also: test concentration not given here; details: S. cerevisiae BY4716 + rapamycin, higher = more signal, called active from +8 up or from −8 down
# [15] = molecular target: Torsin-1A-interacting protein 2 (Homo sapiens) (UniProt Q8NFQ8); experiment: small molecules binding lysate-expressed LULL1 – cell lysate, human LULL1 lysate, 635/667 nm fluorescence, primary screen (AID 1092); details: small-molecule microarray, hLULL1 lysate binding, 635 nm fluorescence; higher = more signal;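 also: probe is lysate of COS7 cells overexpressing human LULL1; score merges per-feature 667 nm fluorescence with signal-to-noise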
# [16] = optical density change of DRC41 E. coli – strain DRC41, OD650, 24 h, E. coli filamentation project, primary screen (AID 1093);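 also: MC1000 strain lacking acrAB efflux and sulA so SOS filamentation is blocked; test concentration not given here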; details: E. coli DRC41 growth, higher = more signal, called active from +8 up or from −8 down
# [17] = probe aLefty2 binding to arrayed compounds – biochemical, biotinylated probe, 635/667 nm fluorescence, primary screen (AID 1094); details: small-molecule microarray, higher = more signal;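 also: score merges spot fluorescence near 667 nm with spot signal-to-noise ratio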
# [18] = test system: Noggin (protein binding on small-molecule microarray); experiment: small molecules binding Noggin protein – biochemical, 635/667 nm fluorescence, primary screen (AID 1095); details: 635 nm fluorescence, higher = more signal;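 also: score merges 667 nm feature fluorescence with signal to noise over triplicate slides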
# [19] = molecular target: Neurogenic locus notch homolog protein 3 (Homo sapiens) (UniProt Q9UM47); experiment: small molecules binding NOTCH3 protein – biochemical, 635/667 nm fluorescence, primary screen (AID 1096); details: small-molecule microarray, 635 nm fluorescence, higher = more signal
# [20] = probe aEGFR binding to arrayed compounds – biochemical, biotinylated probe, 635/667 nm fluorescence, primary screen (AID 1097); details: small-molecule microarray, higher = more signal;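 also: probe is a biotinylated anti-EGFR antibody binding compounds printed on slides; score combines fluorescence near 667 nm and signal to noise of each spot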
# Sequence of Torsin-1A-interacting protein 2 (Homo sapiens) (Q8NFQ8 whole entry, looked up): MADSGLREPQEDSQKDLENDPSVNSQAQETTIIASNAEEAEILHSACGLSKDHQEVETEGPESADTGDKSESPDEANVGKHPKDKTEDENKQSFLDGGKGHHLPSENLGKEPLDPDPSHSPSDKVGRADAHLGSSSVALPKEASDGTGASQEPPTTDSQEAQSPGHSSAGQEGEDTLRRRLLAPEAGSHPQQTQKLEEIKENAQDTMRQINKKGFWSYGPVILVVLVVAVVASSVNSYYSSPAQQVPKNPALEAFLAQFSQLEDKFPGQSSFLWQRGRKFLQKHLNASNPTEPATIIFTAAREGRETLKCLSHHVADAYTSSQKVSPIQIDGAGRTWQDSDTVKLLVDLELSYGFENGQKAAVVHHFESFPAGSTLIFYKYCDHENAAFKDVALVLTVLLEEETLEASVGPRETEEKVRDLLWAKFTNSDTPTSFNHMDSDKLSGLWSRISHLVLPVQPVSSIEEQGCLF
# Sequence of Neurogenic locus notch homolog protein 3 (Homo sapiens) (Q9UM47 whole entry, looked up): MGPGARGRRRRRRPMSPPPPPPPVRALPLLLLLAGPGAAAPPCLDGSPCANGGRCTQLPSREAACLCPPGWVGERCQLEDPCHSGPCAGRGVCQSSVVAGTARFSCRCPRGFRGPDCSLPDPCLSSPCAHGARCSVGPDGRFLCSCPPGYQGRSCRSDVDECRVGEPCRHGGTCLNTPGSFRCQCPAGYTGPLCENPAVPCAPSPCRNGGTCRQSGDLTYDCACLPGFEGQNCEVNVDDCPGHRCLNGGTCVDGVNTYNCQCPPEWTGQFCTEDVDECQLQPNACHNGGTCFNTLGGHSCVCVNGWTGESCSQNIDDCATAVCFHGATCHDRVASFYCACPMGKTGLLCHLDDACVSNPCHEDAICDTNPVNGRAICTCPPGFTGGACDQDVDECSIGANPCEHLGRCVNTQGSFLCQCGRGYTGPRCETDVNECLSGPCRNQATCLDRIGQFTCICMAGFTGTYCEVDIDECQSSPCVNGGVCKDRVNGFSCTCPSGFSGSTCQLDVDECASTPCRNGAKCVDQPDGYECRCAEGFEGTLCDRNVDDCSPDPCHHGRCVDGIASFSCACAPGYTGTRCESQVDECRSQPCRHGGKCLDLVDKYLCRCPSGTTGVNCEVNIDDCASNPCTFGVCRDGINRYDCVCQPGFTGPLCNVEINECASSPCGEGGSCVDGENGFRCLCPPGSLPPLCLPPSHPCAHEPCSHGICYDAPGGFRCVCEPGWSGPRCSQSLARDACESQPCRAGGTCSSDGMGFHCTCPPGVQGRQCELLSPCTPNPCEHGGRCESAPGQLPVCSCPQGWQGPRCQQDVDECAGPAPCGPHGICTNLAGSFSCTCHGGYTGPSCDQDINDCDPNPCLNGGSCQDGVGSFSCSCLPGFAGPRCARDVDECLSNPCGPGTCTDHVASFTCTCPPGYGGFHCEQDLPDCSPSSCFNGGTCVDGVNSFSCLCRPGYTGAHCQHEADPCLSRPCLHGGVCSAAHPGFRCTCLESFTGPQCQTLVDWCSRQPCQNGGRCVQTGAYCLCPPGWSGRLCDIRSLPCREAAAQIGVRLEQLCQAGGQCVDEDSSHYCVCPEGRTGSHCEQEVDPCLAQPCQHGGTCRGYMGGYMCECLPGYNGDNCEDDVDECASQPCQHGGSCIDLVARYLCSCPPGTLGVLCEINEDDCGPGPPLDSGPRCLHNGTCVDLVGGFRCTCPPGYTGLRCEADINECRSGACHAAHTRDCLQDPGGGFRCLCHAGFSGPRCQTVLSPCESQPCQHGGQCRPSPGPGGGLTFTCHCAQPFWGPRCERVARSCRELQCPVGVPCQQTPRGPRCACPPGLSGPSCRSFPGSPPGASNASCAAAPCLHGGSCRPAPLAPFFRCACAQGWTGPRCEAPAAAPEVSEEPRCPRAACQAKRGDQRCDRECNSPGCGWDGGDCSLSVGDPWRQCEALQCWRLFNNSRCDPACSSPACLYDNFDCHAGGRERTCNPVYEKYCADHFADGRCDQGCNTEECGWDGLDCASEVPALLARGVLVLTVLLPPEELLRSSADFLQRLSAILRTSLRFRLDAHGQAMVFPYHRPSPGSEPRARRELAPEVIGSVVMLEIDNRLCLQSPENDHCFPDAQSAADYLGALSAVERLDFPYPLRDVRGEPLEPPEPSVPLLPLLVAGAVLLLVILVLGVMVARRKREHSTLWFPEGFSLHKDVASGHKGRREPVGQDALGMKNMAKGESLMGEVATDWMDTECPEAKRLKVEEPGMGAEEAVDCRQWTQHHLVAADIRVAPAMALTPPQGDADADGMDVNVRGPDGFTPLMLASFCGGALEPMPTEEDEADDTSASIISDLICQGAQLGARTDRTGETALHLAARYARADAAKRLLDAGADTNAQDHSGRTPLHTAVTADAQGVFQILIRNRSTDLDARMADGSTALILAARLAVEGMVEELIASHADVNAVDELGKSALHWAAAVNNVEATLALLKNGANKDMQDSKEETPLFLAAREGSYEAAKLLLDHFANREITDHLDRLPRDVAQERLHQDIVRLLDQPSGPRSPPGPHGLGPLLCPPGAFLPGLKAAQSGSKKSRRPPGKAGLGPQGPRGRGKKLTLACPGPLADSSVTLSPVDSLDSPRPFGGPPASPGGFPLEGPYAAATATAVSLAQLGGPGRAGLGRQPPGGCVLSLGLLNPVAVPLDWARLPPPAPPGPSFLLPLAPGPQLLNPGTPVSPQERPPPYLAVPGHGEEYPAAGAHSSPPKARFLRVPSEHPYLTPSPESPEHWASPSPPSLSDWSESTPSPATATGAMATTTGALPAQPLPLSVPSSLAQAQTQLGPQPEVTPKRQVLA
# Sequence of Pro-neuregulin-1, membrane-bound isoform (Homo sapiens) (Q02297 whole entry, looked up, the tested form may be a part, canonical isoform): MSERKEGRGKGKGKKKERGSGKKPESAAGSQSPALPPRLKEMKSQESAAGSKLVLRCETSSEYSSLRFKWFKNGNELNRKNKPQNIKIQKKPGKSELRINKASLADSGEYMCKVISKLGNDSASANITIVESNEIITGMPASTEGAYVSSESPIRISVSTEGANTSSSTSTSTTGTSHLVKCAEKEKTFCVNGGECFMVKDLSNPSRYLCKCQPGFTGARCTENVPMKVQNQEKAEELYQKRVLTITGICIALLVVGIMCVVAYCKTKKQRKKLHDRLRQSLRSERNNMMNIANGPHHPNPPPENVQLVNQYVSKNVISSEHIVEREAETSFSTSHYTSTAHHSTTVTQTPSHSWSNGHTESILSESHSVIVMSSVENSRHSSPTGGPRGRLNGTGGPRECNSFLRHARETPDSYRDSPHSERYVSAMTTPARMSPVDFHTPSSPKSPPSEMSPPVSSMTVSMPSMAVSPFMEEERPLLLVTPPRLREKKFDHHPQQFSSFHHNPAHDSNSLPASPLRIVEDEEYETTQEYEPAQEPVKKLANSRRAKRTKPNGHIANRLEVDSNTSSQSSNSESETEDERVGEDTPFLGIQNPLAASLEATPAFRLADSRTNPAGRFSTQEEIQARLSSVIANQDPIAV
SMILES,composite z-score [1],composite z-score [2],composite z-score [3],composite z-score [4],composite z-score [5],composite z-score [6],composite z-score [7],z-score [8],composite z-score [9],composite z-score [10],composite z-score [11],z-score [12],z-score [13],z-score [14],composite z-score [15],z-score [16],composite z-score [17],composite z-score [18],composite z-score [19],composite z-score [20]
C=CCN1C(=O)[C@@]2(O[C@@H](CCn3cc([C@H](O)c4ccccc4)nn3)[C@H]([Si](C)(C)c3ccc(OC)cc3)[C@H]2C)c2cc(N3CCC3=O)ccc21,0.211,0.175,-0.0894,0.383,-0.496,0.997,1.25,-1.88 (inactive),-0.259,-0.13,0.467,1.38 (inactive),0.95 (inactive),2.37 (inactive),1.03,0.456 (inactive),-0.11,0.711,-0.681,-0.183
O=C1OCC=C[C@H]2OC34C=CCN(Cn5nnc6ccccc65)C(=O)[C@H]3N(CCCO)C(=O)[C@@H]4[C@@H]12 (stereo not given in full),0.466,-0.772,-0.0015,0.0131,-1.04,1.09,1.54,0.67 (inactive),-0.772,-0.0618,-0.169,0.465 (inactive),-0.883 (inactive),-0.437 (inactive),0.433,1.93 (inactive),-0.217,-0.2,-0.579,-0.356
COCCCNC(=O)[C@]1(CCS(=O)(=O)c2ccccc2)N=C(c2ccc(OCCCO)cc2)O[C@@H]1c1ccccc1CN=[N+]=[N-],0.688,1.32,0.418,0.948,1.63,1.79,1.14,0.174 (inactive),1.44,-0.0518,1.55,1.52 (inactive),0.971 (inactive),2.59 (inactive),3.47,0.773 (inactive),0.417,0.896,1.02,0.455
